Cycloheximide cs: affects cycloheximide protein synthesis inhibition readout, counter-screen; cell reporter, cycloheximide protein synthesis inhibition counterscreen; max response, %; 300,000 tested, 12% active; in the data active = max response mostly above about 13%, no sharp cut-off; inactive = mostly below about 14%; note: read at 38.3 µM for the half of the compounds with a filed dose; 0% is about no effect
Shiga toxin inh: Shiga toxin inhibition. inhibition, % at 38.7 µM. 290,000 tested, 9.2% active. AID 2315. Vero cells, Shiga toxin protein synthesis inhibition reporter; in the data active = inhibition mostly above about 28%, no sharp cut-off; inactive = mostly below about 43%; note: 0% is about no effect
LASV entry inh: Lassa virus entry inhibition; 300,000 tested, 1.2% active; Lassa virus pseudotype entry inhibition, cell reporter; Potency, µM (doses to about 37.9 µM), inactives show top-dose activity change, negative = inhibition, most hits filed as inhibitors; calls by dose curve; tested in HEK293 cells; note: potency is the fitted concentration of half-maximal effect; % is set by controls: 0 for no effect and ±100 for the full control effect; nearly all actives have a fitted effect of over 50% in size
Marburg entry inh: inhibitors of Marburg virus binding or cell entry. Marburg virus pseudotyped entry inhibition, cell reporter. Potency, µM (doses to about 37.8 µM), without a hit: at the top dose activity change, negative = inhibition, usual class: inhibitors. 300,000 tested, 1.8% active; calls by dose curve; tested in HEK293 cells; note: potency is the fitted concentration of half-maximal effect; % is set by controls: 0 for no effect and ±100 for the full control effect
An asterisk follows results filed as active; ? = inconclusive; . = not tested or not shown; [ ] = another dose, or the depositor's remark. An excerpt weighted towards active compounds, which were near 12% of everything screened.

SMILES	Cycloheximide cs	Shiga toxin inh	LASV entry inh	Marburg entry inh
CCN(CCCNC(=O)c1cc2c(Cl)nc3ccccc3c2s1)Cc1ccccc1	.	.	-22.5%[46.1 µM]	?
Cc1nc(N)sc1C(=O)N/N=C/c1ccccc1[N+](=O)[O-]	35.6*	126.1*	.	.
c1ccc2nc(-c3ccc(N4CCOCC4)cc3)ccc2c1	32.5*	67.2*	3.66µM*	2.31µM*
O=C(Nc1cccc([N+](=O)[O-])c1)c1ccc(-c2ccccc2)cc1	10.7	29.2	?	?
Cc1cccc(NC(=O)c2cccnc2)c1	8.8	13.2	15.0%	28.5%
Cc1ccc(Cl)c(OCC(=O)Nc2cccnc2)c1	58.4*	104.6*	.	.
Fc1cc(F)nc(NCc2ccccc2)n1	-3.7	-3.7	.	.
CC(OC(=O)[C@@H]1CCCN1C(=O)c1cccs1)C(=O)Nc1cccc([N+](=O)[O-])c1 (some centres undefined)	.	.	-3.2%	24.7%
CCCOC(=O)c1ccccc1	-3.6	-2.3	.	.
CC1CCN(CC(O)COCCC23CC4CC(CC(C4)C2)C3)CC1 (centres undefined)	-3.3	-14.1	?	6.51µM*
CN(C(=O)CSc1cn(CC(=O)N2CCCCC2)c2ccccc12)c1ccccc1	.	.	-1.1%[46.1 µM]	.
CC1CC(=O)C(C(C2=C(O)CC(C)CC2=O)c2ccccc2)=C(O)C1 (centres undefined)	.	.	-3.7%	-5.3%
Cc1ccnc(NC(=O)CCC(=O)N(CC(=O)NC2CCCCC2)Cc2cccs2)c1	9.0	-8.5	-2.1%	-6.9%[46.1 µM]
COc1ccc(NC(=O)N2CCCCC2)cc1	26.3*	28.6	9.3%	19.3%
O=C(Nc1ccc(Br)cc1)c1ccc2c(c1)OCO2	38.4*	162.1*	.	.
COc1ccc(NC(=O)CSc2nnc(NC(=O)Nc3ccc(OC)cc3)s2)cc1	.	.	14.3%[46.1 µM]	.
CCC(C)NC(=O)Cn1c(=O)n(-c2ccc(C)c(C)c2)c(=O)c2c(C)c(C(=O)N(CC)CC)sc21 (centres undefined)	.	.	3.4%[46.1 µM]	.
O=C(COc1ccccc1F)Nc1ccc(S(=O)(=O)NCc2ccco2)cc1	39.8*	39.5	?	-27.4%
COc1cccc(NC(=O)Cn2c(=O)n(-c3ccc(C)cc3)c(=O)c3ccc(C(=O)NCc4ccco4)cc32)c1	.	.	-28.8%[46.1 µM]	-24.0%[46.1 µM]
Cc1cc2oc(C(=O)Nc3nc(-c4ccccc4)ns3)c(C)c2cc1Cl	.	.	22.0%[46.1 µM]	-1.8%[46.1 µM]
Cc1sc2c(c1C)CN(Cc1ccncc1)CN2C(=O)c1ccco1	41.3*	64.1*	0.4%	6.3%
COc1cnc(-c2ccccn2)nc1NC(C)C	8.6	49.3	?	11.2µM*
Cc1cc(/C=C2\SC(=O)N(C)C2=O)c(C)n1-c1ccc(S(N)(=O)=O)cc1	22.3*	42.4	.	.
CCCC[C@H]1C2=C3[C@@H](CC(C(=O)OC)=C[C@@H](C(=O)OC)[C@H]3C(C)(C)C2=O)n2c(=O)n(C)c(=O)n21	-2.1	4.8	.	.
O=C(C[n+]1ccccc1)Nc1ccccc1Br	24.2*	52.6*	13.9%	?
SMILES	Cycloheximide cs	Shiga toxin inh	LASV entry inh	Marburg entry inh
Cc1ccc(NC(=O)[C@H](CC(C)C)NC(=O)[C@@H]2Cc3ccccc3CN2)cc1	18.4	8.8	.	.
CC(=O)c1ccc(N2CCN(C(=O)c3ccc(Cn4c(=S)[nH]c5ccc(N6CCOCC6)cc5c4=O)cc3)CC2)cc1	15.5	59.2*	9.9%	?
Cc1cc(-c2cc(-c3ccccc3)on2)nc(NC2CCCC2)n1	21.3	33.6*	.	.
COc1ccccc1N1CCN(c2ccc(=O)n(CC(=O)O)n2)CC1	.	.	21.8%[46.1 µM]	-0.1%[46.1 µM]
COc1cc(C(=O)OCC(=O)c2cc(C)n(C)c2C)cc(OC)c1OC	0.8	13.8	-27.2%	?
COc1ccc(C(=O)N2CCCC(CNC(=O)c3ccccc3Cl)C2)o1 (centres undefined)	18.5*	20.1	.	.
O=C(Nc1nc(-c2cccnc2)cs1)c1cccc([N+](=O)[O-])c1	-1.0	30.6	.	20.0%[46.1 µM]
O=C(CN1C2=NCCCN2c2ccccc21)c1ccc([N+](=O)[O-])cc1	-1.0	-2.8	-13.8%	?
CC(Cc1cccs1)NC(=O)Nc1ccc(F)cc1 (centres undefined)	50.1*	48.2	13.9%	-2.5%
CCCNS(=O)(=O)c1ccc(OCC(=O)N2CCN(Cc3ccccc3)CC2)cc1	1.2	-11.7	18.3µM*	?
CC(/C=C/C=C/c1ccccc1)=N/NC(=O)c1ccc2c(c1)OCCO2	31.2*	63.0*	0.0%	8.0%[46.1 µM]
COc1ccc(/C=C2\C(=O)ON=C2c2ccccc2)cc1	15.2	17.5	22.5%[46.1 µM]	?
CCCn1c(=O)c2sccc2n2c(CCCC(=O)Nc3ccccc3F)nnc12	.	.	25.6%[46.1 µM]	.
Cc1ccc(OCc2cc(C(=O)NCCc3cccnc3)no2)cc1C	36.0*	50.6*	.	.
O=[N+]([O-])c1ccc(Sc2nnnn2-c2ccccc2)nc1	12.3	16.9	?	12.6µM*
CCOC(=O)N1CCC(NC(=O)c2ccc(CS(=O)c3cccc(Cl)c3)o2)CC1 (centres undefined)	-3.4	7.4	.	.

Screening results as filed in PubChem.
